Myeloid diff MLP = myeloid differentiation induction; AID 624256; 1% of 360,000 active; calls only at 10 µM; ER-HoxA9 myeloid progenitors, lysozyme-GFP differentiation, flow cytometry;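 active means normalized GFP-positive differentiation at or above the plate's own cutoff, the solvent-only control mean plus 3 SD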;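 further: cells exposed to compound for four days before flow analysis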
FAS-TE inh = inhibitors of human fatty acid synthase thioesterase domain; inhibition, % at 15 µM; P49327; recombinant FAS-TE, OMFH fluorogenic substrate, fluorescence endpoint; 0.67% of 360,000 active; AID 602261;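 active means compounds whose normalised, plate-corrected inhibition of enzyme fluorescence in the single-dose primary screen is 50% or more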;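 further: 0% = DMSO with enzyme and 100% = substrate without enzyme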
CRFBP-R2 block = antagonists of CRF-binding protein/CRF-R2 receptor complex; HEK293 CRF-R2/CRF-BP, CRF-induced calcium fluorescence; inhibition, % at 11.8 µM; 0.59% of 350,000 active;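 active means inhibition of the ligand-induced calcium signal above about 50% at the single tested concentration, limit read from the data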
NadD block = inhibitors of Staphylococcus aureus NadD; purified NadD enzyme, colorimetric absorbance read-out; inhibition, % at 20 µM; 0.78% of 360,000 active; AID 602399; in the data active means inhibition above about 26%
NRP1-CendR mod = NRP-1/CendR interaction modulation; O14786; FAM-RPARPAR peptide binding to NRP-1, fluorescence polarization; inhibition, % at 25 µM; 0.85% of 360,000 active; AID 602438;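 active means inhibition or corrected inhibition above about 18%, plus a signal ratio from 0.5 to 1.5, limit read from the data, passing the limit was not always enough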
NadD inh conf = NadD (S. aureus) inhibition, single concentration confirmation. shares compounds with NadD block. purified S. aureus NadD, colorimetric enzyme assay. inhibition, % at 20 µM. 13% of 2,000 active; in the data active means inhibition mostly above about 42%, no sharp cut-off; inactive means mostly below about 42%
* hit, by the source's call; i = inactive; ? = inconclusive; . = not tested or not shown; + = active, no number. Compounds with a hit are over-represented: about 3.6% of the library has one in this group of screens.

SMILES | Myeloid diff MLP | FAS-TE inh | CRFBP-R2 block | NadD block | NRP1-CendR mod | NadD inh conf
Cc1onc(-c2ccccc2)c1C(=O)NC(=S)Nc1sc2c(c1C#N)CCC(C)C2 (stereo not given) | i | 10 | -7 | 36* | -14 | -1
CCOc1ccc(CCN2C(=S)N([C@@H](CC(C)C)CN3CCC[C@@H]3CN3C(=S)NC[C@@H]3Cc3ccccc3)C[C@@H]2Cc2ccc(O)cc2)cc1 | i | -99 | . | 36* | -13 | 1
CN(c1ccccc1)S(=O)(=O)c1cccc(NS(=O)(=O)c2cccc(C(=O)O)c2)c1 | i | -2 | 7 | -7 | -2 | .
Cc1cc(C)nc(NNS(=O)(=O)c2c(F)cc(F)cc2Br)n1 | i | 1 | -9 | 5 | 6 | .
COC(=O)C[C@@H]1C=C[C@@H](NC(C)=O)[C@@H](CO)O1 | i | . | . | . | -2 | .
Cc1cc(C)c(S(=O)(=O)c2c(C)cccc2C)c(Cl)n1 | i | 5 | 6 | -7 | -2 | .
CC(Nc1nc(-c2ccc(F)cc2)cs1)c1nc2cc(Cl)c(Cl)cc2n1CCOCCO (stereo not given) | i | 17 | 0 | 8 | -7 | .
O=C(Cc1ccccc1)Nc1ccc(N2CCCC2)cc1 | i | -22 | 4 | 41* | -4 | 17
COc1cccc(OCc2cc(/C=N/Nc3ccc(C(=O)O)cc3)ccc2OC)c1 | i | 7 | 12 | 46* | -32 | 53*
C(=Nc1ccccc1)c1ccc[nH]1 | i | -7 | 14 | 3 | 12 | .
CC1(C)CC(=O)C/C(=N\NC(=O)Cc2ccccc2)C1 | i | -10 | -2 | 4 | -10 | .
CC(=O)N1CCc2cc(S(=O)(=O)CCC(=O)N3CCN(c4ccccc4F)CC3)ccc21 | ? | -2 | 9 | 7 | 12 | .
O=c1ccc(C(F)(F)F)cn1Cc1cc(=O)n2cc(Br)ccc2n1 | i | 0 | 0 | -2 | 3 | .
Cn1c2ccccc2c(=O)c2ccc(C#Cc3ccc(N)cc3)cc21 | i | 16 | 4 | 51* | -58 | 44
FC(F)(F)c1ccc(CN2C[C@@H]3C(c4ccc(C(F)(F)F)cc4)C4(c5cccnc5)CC3(C4)[C@H]2c2ccccc2)cc1 (stereo not given in full) | i | 29 | 0 | 38* | -3 | 22
O=C(CCCCn1c(=O)[nH]c2ccsc2c1=O)NCc1ccc2c(c1)OCO2 | i | -5 | -10 | -2 | -2 | .
COc1ccc(C2(C(=O)NCCc3ccccc3)CCCC2)cc1OC | i | -5 | 0 | -2 | 0 | .
O=C(Nc1nc(-c2ccco2)c(-c2ccco2)s1)c1ccc(F)cc1F | i | 4 | -2 | 41* | -90 | 13
O=C(Nc1nc(-c2ccco2)c(-c2ccco2)s1)c1c(F)cccc1Cl | i | 20 | 0 | 43* | -122 | 35
COc1ccc(OCc2cc(C(=O)N3CCC(c4ccccc4)CC3)no2)c(Cl)c1 | ? | 33 | 5 | 5 | 5 | .
CN1CCCC1CCNc1ccc2c(=O)c3ccccc3oc2c1 (stereo not given) | i | -9 | -4 | -4 | -1 | .
OCC1(Cc2cccc(C(F)(F)F)c2)CCN(Cc2cc(F)cc(F)c2)CC1 | i | 31 | -18 | -9 | -2 | .
O=C(NC(Cc1c[nH]c2ccccc12)C(=O)N/N=C/c1cccc2ccccc12)c1cccs1 (stereo not given) | i | 37 | -24 | 37* | 13 | 25
NS(=O)(=O)c1cccc(NC(=O)COC(=O)c2cc(-c3ccc(Cl)cc3)nc3ccccc23)c1 | i | 28 | -4 | 32* | 0 | 37
COc1cccc(C2C3=C(N=c4s/c(=C\c5ccc(O)cc5)c(=O)n42)c2ccccc2CC3)c1OC (stereo not given) | i | 4 | -27 | 14 | -30 | .
SMILES | Myeloid diff MLP | FAS-TE inh | CRFBP-R2 block | NadD block | NRP1-CendR mod | NadD inh conf
O=C(Nc1ccc(F)cc1)Nc1ccc(N2CCCC2)c(S(=O)(=O)Nc2ccccc2Cl)c1 | i | 33 | -7 | 30* | 3 | 28
CCCCn1nnnc1C1(C)CCC(=O)N1C1CC1 (stereo not given) | i | -11 | . | -4 | 1 | .
CCN1CCN(Cc2ccc(NC(=O)c3cc(NC(=O)c4cncc(-c5cccs5)c4)cc(OC)c3)cc2C(F)(F)F)CC1 | . | 0 | -12 | 34* | -28 | 11
COCCNC(=O)/C(C#N)=C/C=C/c1ccccc1[N+](=O)[O-] | i | -6 | -8 | 6 | -34 | .
c1ccc(Nc2nc(-c3ccccn3)cs2)cc1 | i | 0 | -23 | 7 | 11 | .
O=C(CN1CCC(NC(=O)C2CC2)CC1)Nc1cccc(F)c1 | . | -6 | -8 | -8 | 22 | .
Cn1c(N)c(C(=O)COC(=O)/C=C/c2ccc(F)cc2)c(=O)n(C)c1=O | i | -5 | -12 | -4 | 6 | .
CC1CCN(S(=O)(=O)c2ccc(C(=O)Nc3ccccc3-c3nc4ccccc4[nH]3)cc2)CC1 | i | 42 | -22 | 29* | 6 | 4
CC(=O)Nc1ccc(NC2=Nc3ccccc3N3C2=Nc2c(c(C)nn2-c2ccccc2)C3c2ccccc2)cc1 (stereo not given) | i | 46 | -26 | 37* | 82 | 31
O=C(NNc1c2ccccc2nc2ccccc12)c1ccccc1O | i | 18 | 18 | 25 | 1 | .
COc1ccc(/C=C2\N=C(C)OC2=O)cc1OC(C)=O | i | 0 | 9 | -1 | -7 | .
CCCNC(=O)C1CN(C(=O)c2nn(Cc3ccccc3)c(=O)c3ccccc23)c2ccccc2O1 (stereo not given) | i | 7 | 12 | -6 | -3 | .
COc1ccc(N=C2C(=Nc3ccc(OC)cc3)N(c3ccc(OC)cc3)C(=S)N2c2ccccc2)cc1 | i | 28 | 16 | 30* | 12 | 3
Cn1c(N)c(C(=O)COC(=O)c2cc(-c3ccco3)nc3ccccc23)c(=O)n(C)c1=O | i | 2 | -2 | 59* | -34 | 74*

Screens from PubChem BioAssay.
